From PubChem BioAssay AID1159580 (chemical genetic matrix, 2015)
In all, about 5,500 compounds went through this assay and about 2,000 (36%) were called active. About 18% were inconclusive and are not listed. Cut-off read from the data, not from the text of the source: active = normalized growth mostly below about 0.91 (no sharp cut-off); inconclusive = no clear call, values can overlap the other calls; inactive = mostly above about 0.92. The list shows a part of the results.

Assay: chemical genetic growth profiling, strain panel (AID 1159580);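 note: tested at 20 µM; growth read once vehicle control cultures reached saturation at 30 °C; 1 = growth at the plate median or of vehicle wells; lower values mean less growth of the strain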
Details: growth OD
[1] = S. cerevisiae deletion strains, locus YAL013W, strain DEP1, hits give low values
[2] = S. cerevisiae deletion strains, locus YAL040C, strain CLN3, hits give low values
[3] = S. cerevisiae deletion strains, locus YCL061C, strain MRC1 (second series), hits give low values
[4] = S. cerevisiae deletion strains, locus YDR363W, strain ESC2, hits give low values
[5] = S. cerevisiae deletion strains, locus YER002W, strain NOP16, hits give low values
[6] = S. cerevisiae deletion strains, locus YGR229C, strain SMI1, hits give low values
[7] = S. cerevisiae deletion strains, locus YMR307W, strain GAS1, hits give low values
[8] = S. cerevisiae deletion strains, locus YNL153C, strain GIM3, hits give low values
[9] = S. cerevisiae deletion strains, locus YNL175C, strain NOP13, hits give low values
[10] = S. cerevisiae deletion strains, locus YNL197C, strain WHI3, hits give low values
[11] = S. cerevisiae deletion strains, locus YNL224C, strain SQS1, hits give low values
[12] = S. cerevisiae deletion strains, locus YNL322C, strain KRE1, hits give low values
[13] = S. cerevisiae deletion strains, locus YOR083W, strain WHI5 (second series), hits give low values
[14] = S. cerevisiae deletion strains, locus YPL241C, strain CIN2, hits give low values
[15] = S. cerevisiae deletion strains, locus YGR078C, strain PAC10, hits give low values
[16] = S. cerevisiae deletion strains, locus YDL101C, strain DUN1, hits give low values
[17] = S. cerevisiae deletion strains, locus YHR030C, strain SLT2, hits give low values

Measured: normalized growth

NC(Cc1cccc(-c2ccccc2CP(=O)(O)O)c1)C(=O)O (stereo not drawn)
inactive: [1] 0.998 | [2] 1 | [3] 1 | [4] 0.983 | [5] 1.02 | [6] 1.01 | [7] 0.989 | S. cerevisiae deletion strains, locus YNL128W, strain TEP1, hits give low values 0.994 | [8] 1.04 | [9] 0.998 | [10] 0.995 | [11] 1 | [12] 1 | [13] 0.989 | [14] 1

C[C@H](Cc1ccccc1)Nc1ncnc2c1ncn2[C@@H]1O[C@H](CO)[C@H](O)C1O (stereo partly drawn)
inactive: [1] 0.995 | [2] 0.979 | [3] 1.01 | [4] 0.989 | [5] 0.997 | [15] 1 | [6] 1 | [7] 1 | [8] 1.22 | [9] 0.989 | [10] 0.99 | [11] 1 | [12] 0.996 | [13] 0.988

Cc1c(C(=O)Sc2ccc(F)cc2F)sc2nc(C(F)(F)F)nn12
active: S. cerevisiae deletion strains, locus YAR019C, strain CDC15, hits give low values 0.0973 | S. cerevisiae deletion strains, locus YBL105C, strain PKC1, hits give low values 0.0839 | S. cerevisiae deletion strains, locus YBR135W, strain CKS1, hits give low values 0.105 | S. cerevisiae deletion strains, locus YBR136W, strain MEC1, hits give low values 0.0954 | S. cerevisiae deletion strains, locus YBR160W, strain CDC28, hits give low values 0.0992 | S. cerevisiae deletion strains, locus YDL017W, strain CDC7, hits give low values 0.0838 | S. cerevisiae deletion strains, locus YDL028C, strain MPS1, hits give low values 0.38 | [16] 0.0962 | S. cerevisiae deletion strains, locus YDL108W, strain KIN28, hits give low values 0.105 | S. cerevisiae deletion strains, locus YDL132W, strain cdc53, hits give low values 0.0969 | S. cerevisiae deletion strains, locus YDL214C, strain PRR2, hits give low values 0.103 | S. cerevisiae deletion strains, locus YDR052C, strain DBF4, hits give low values 0.102 | S. cerevisiae deletion strains, locus YDR054C, strain cdc34, hits give low values 0.0939 | S. cerevisiae deletion strains, locus YDR226W, strain ADK1, hits give low values 0.105 | S. cerevisiae deletion strains, locus YDR477W, strain SNF1, hits give low values 0.107 | S. cerevisiae deletion strains, locus YER123W, strain YCK3, hits give low values 0.111 | S. cerevisiae deletion strains, locus YER133W, strain GLC7, hits give low values 0.106 | S. cerevisiae deletion strains, locus YFL009W, strain cdc4, hits give low values 0.102 | S. cerevisiae deletion strains, locus YFL029C, strain CAK1, hits give low values 0.101 | S. cerevisiae deletion strains, locus YFR003C, strain YPI1, hits give low values 0.45 | S. cerevisiae deletion strains, locus YFR019W, strain FAB1, hits give low values 0.107 | S. cerevisiae deletion strains, locus YFR028C, strain CDC14, hits give low values 0.0976 | S. cerevisiae deletion strains, locus YGR040W, strain KSS1, hits give low values 0.0958 | S. cerevisiae deletion strains, locus YGR052W, strain FMP48, hits give low values 0.106 | S. cerevisiae deletion strains, locus YGR092W, strain DBF2, hits give low values 0.116 | [17] 0.103 | S. cerevisiae deletion strains, locus YHR079C, strain IRE1, hits give low values 0.101 | S. cerevisiae deletion strains, locus YHR082C, strain KSP1, hits give low values 0.133 | S. cerevisiae deletion strains, locus YHR205W, strain SCH9, hits give low values 0.000493 | S. cerevisiae deletion strains, locus YIL147C, strain SLN1, hits give low values 0.488 | S. cerevisiae deletion strains, locus YJL095W, strain BCK1, hits give low values 0.0913 | S. cerevisiae deletion strains, locus YJL128C, strain PBS2, hits give low values 0.0913 | S. cerevisiae deletion strains, locus YJL157C, strain FAR1, hits give low values 0.0866 | S. cerevisiae deletion strains, locus YJR016C, strain ILV3, hits give low values 0.0901 | S. cerevisiae deletion strains, locus YJR066W, strain TOR1 (second series), hits give low values 0.0917 | S. cerevisiae deletion strains, locus YJR066W, strain TOR1, hits give low values 0.122 | S. cerevisiae deletion strains, locus YKL048C, strain ELM1, hits give low values 0.131 | S. cerevisiae deletion strains, locus YKL067W, strain YNK1, hits give low values 0.108 | S. cerevisiae deletion strains, locus YKL101W, strain HSL1, hits give low values 0.0974 | S. cerevisiae deletion strains, locus YKL193C, strain SDS22, hits give low values 0.101 | S. cerevisiae deletion strains, locus YKL203C, strain TOR2, hits give low values 0.103 | S. cerevisiae deletion strains, locus YLR113W, strain HOG1, hits give low values 0.145 | S. cerevisiae deletion strains, locus YLR133W, strain CKI1, hits give low values 0.0966 | S. cerevisiae deletion strains, locus YLR403W, strain SFP1, hits give low values -0.00147 | S. cerevisiae deletion strains, locus YML070W, strain DAK1, hits give low values 0.103 | S. cerevisiae deletion strains, locus YMR001C, strain CDC5, hits give low values 0.0979 | S. cerevisiae deletion strains, locus YMR205C, strain PFK2 (second series), hits give low values 0.101 | S. cerevisiae deletion strains, locus YMR277W, strain FCP1, hits give low values 0.1 | S. cerevisiae deletion strains, locus YNL006W, strain LST8, hits give low values 0.0889 | S. cerevisiae deletion strains, locus YNL020C, strain ARK1, hits give low values 0.0935 | S. cerevisiae deletion strains, locus YNL161W, strain CBK1, hits give low values 0.0956 | S. cerevisiae deletion strains, locus YNL183C, strain NPR1, hits give low values 0.104 | S. cerevisiae deletion strains, locus YNL207W, strain RIO2, hits give low values 0.214 | S. cerevisiae deletion strains, locus YNL222W, strain SSU72, hits give low values 0.102 | S. cerevisiae deletion strains, locus YNL307C, strain MCK1 (second series), hits give low values 0.105 | S. cerevisiae deletion strains, locus YOL078W, strain AVO1, hits give low values 0.101 | S. cerevisiae deletion strains, locus YOL136C, strain PFK27, hits give low values 0.0958 | S. cerevisiae deletion strains, locus YOR061W, strain CKA2, hits give low values 0.12 | S. cerevisiae deletion strains, locus YOR119C, strain RIO1, hits give low values 0.116 | S. cerevisiae deletion strains, locus YOR231W, strain MKK1, hits give low values 0.103 | S. cerevisiae deletion strains, locus YOR329C, strain SCD5, hits give low values 0.0884 | S. cerevisiae deletion strains, locus YPL031C, strain PHO85, hits give low values 0.0971 | S. cerevisiae deletion strains, locus YPL153C, strain RAD53, hits give low values 0.102 | S. cerevisiae deletion strains, locus YPL204W, strain HRR25, hits give low values 0.111 | S. cerevisiae deletion strains, locus YPL209C, strain IPL1, hits give low values 0.0875 | S. cerevisiae deletion strains, locus YPL256C, strain CLN2, hits give low values 0.124 | S. cerevisiae deletion strains, locus YPR025C, strain CCL1, hits give low values 0.0998 | S. cerevisiae deletion strains, locus YPR106W, strain ISR1, hits give low values 0.109 | S. cerevisiae deletion strains, locus YPR111W, strain DBF20, hits give low values 0.169 | S. cerevisiae deletion strains, strain NNK1, hits give low values 0.105 | S. cerevisiae deletion strains, strain TSCII, hits give low values 0.104

C/C(=N/O)c1sc2nc(C(F)(F)F)nn2c1C
inactive: [1] 0.954 | S. cerevisiae deletion strains, locus YBR229C, strain ROT2, hits give low values 0.957 | [16] 1.01 | S. cerevisiae deletion strains, locus YDL134C, strain PPH21, hits give low values 0.966 | S. cerevisiae deletion strains, locus YDR150W, strain NUM1, hits give low values 0.975 | S. cerevisiae deletion strains, locus YEL061C, strain CIN8, hits give low values 0.981 | [15] 0.956 | [6] 0.982 | [17] 0.89 | S. cerevisiae deletion strains, locus YHR087W, strain rtc3, hits give low values 0.961 | S. cerevisiae deletion strains, locus YJL187C, strain SWE1, hits give low values 0.974 | S. cerevisiae deletion strains, locus YJR043C, strain POL32, hits give low values 0.977 | S. cerevisiae deletion strains, locus YJR075W, strain HOC1, hits give low values 0.997 | S. cerevisiae deletion strains, locus YLR039C, strain RIC1, hits give low values 0.795 | S. cerevisiae deletion strains, locus YLR058C, strain SHM2 (second series), hits give low values 0.953 | S. cerevisiae deletion strains, locus YLR085C, strain ARP6, hits give low values 1.05 | S. cerevisiae deletion strains, locus YLR262C, strain YPT6, hits give low values 0.86 | S. cerevisiae deletion strains, locus YML094W, strain GIM5, hits give low values 0.943 | S. cerevisiae deletion strains, locus YMR219W, strain ESC1, hits give low values 0.963 | S. cerevisiae deletion strains, locus YMR263W, strain SAP30, hits give low values 0.964 | [8] 1 | S. cerevisiae deletion strains, locus YNL298W, strain CLA4 (second series), hits give low values 0.99 | [12] 0.962 | S. cerevisiae deletion strains, locus YNR030W, strain Alg12, hits give low values 0.989 | S. cerevisiae deletion strains, locus YPL055C, strain LGE1, hits give low values 0.96 | [14] 1.02 | S. cerevisiae deletion strains, locus YPR135W, strain CTF4, hits give low values 0.851 | S. cerevisiae strains, strain wild type, hits give low values 0.962
